Screening results as filed in PubChem BioAssay.
Only some compounds are listed: those with a hit (about 3.8% of all), similar ones and a draw of the others.
A549 tox = A549 cytotoxicity, counter-screen for Nrf2 inhibitors | A549 ARE-Fluc cells, CellTiter-Fluor viability, 18-24 h | Potency, µM (series often up to 46 µM), for the others: at the top dose activity change, negative = cytotoxicity, hits mostly inhibitors | 0.16% of 390,000 active | AID 504648; note: potency is the fitted concentration of half-maximal effect; % is set by controls: 0 for no effect and ±100 for the full control effect
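A549 ARE_Fluc cells in 5% FBS OPTI-MEM were exposed to compounds in concentration-response for 18-24 h at 37 deg C. Viability was read by CellTiter-Fluor fluorescence (Ex 405/Em 525) after 30 min, before the luciferase read.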
ELG1 DNA repair = blocks ELG1-dependent DNA repair in HEK293T cells; HEK293T ELG1-luciferase reporter, luminescence, 16 h; DNA damage induced by 5-fluorouridine; Potency, µM (highest dose often 46.1 µM), for the others: top-dose activity change, negative = inhibition, usual class: inhibitors; 2.3% of 330,000 active; note: potency is the fitted concentration of half-maximal effect; % is set by controls: 0 for no effect and ±100 for the full control effect; nearly all actives have a fitted effect of over 55% in size
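In this reporter screen, reduction of luminescence relative to DMSO vehicle indicated activity. Compounds and 5-fluorouridine were added together to 2,000 cells per well, incubated for 16 hr at 37 °C, then developed with ONE-Glo.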
IDH1 R132H inh = human IDH1 R132H inhibition; IDH1-R132H enzyme, NADPH consumption, diaphorase/resazurin fluorescence; 0.093% of 390,000 active; Potency, µM (top dose mostly 76.6 µM), inactives show at the top dose activity change, negative = inhibition, actives largely listed as inhibitors; O75874; note: potency is the fitted concentration of half-maximal effect; % is set by controls: 0 for no effect and ±100 for the full control effect; nearly all actives have a fitted effect of over 65% in size
Target sequence (O75874 whole entry R132H, stated change not applied): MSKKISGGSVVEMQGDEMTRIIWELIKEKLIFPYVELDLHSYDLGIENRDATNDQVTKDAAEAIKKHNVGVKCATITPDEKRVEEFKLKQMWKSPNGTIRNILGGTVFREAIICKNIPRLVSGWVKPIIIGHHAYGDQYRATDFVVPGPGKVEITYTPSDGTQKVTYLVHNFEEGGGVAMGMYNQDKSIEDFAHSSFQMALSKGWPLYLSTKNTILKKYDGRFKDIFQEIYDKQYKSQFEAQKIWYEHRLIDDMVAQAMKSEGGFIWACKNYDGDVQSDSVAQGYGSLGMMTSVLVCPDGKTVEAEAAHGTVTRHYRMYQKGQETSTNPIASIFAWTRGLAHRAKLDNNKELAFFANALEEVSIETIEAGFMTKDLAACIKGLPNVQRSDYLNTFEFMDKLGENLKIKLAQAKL
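IDH1-R132H (0.5 ug/mL) preincubated 30 min with compound, then NADPH (0.016 mM) and alpha-KG (2 mM) added; 80 min at RT, pH 7.5. Remaining NADPH coupled via diaphorase/resazurin to fluorescence (540/590 nm); concentration-response curves normalized to no-enzyme control.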
Nrf2 inh = inhibitors of Nrf2 signaling; A549 ARE-Fluc reporter, luciferase luminescence, 18-24 h; Potency, µM (doses to about 46 µM), for the others: top-dose activity change, negative = inhibition, usual class: inhibitors; 2.1% of 360,000 active; AID 504444; note: potency is the fitted concentration of half-maximal effect; % is set by controls: 0 for no effect and ±100 for the full control effect; nearly all actives have a fitted effect of over 60% in size
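Nrf2 activity is the BugLite luminescence, read 15 min after reagent at room temperature, following CellTiter-Fluor cytotoxicity readout (30 min, 37C). Compound titrations were applied for 18-24 h to 5000 A549 ARE_Fluc cells/well in 5% FBS OPTI-MEM.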
Nrf2 ARE act = activates Nrf2 signaling; AREc32 ARE-luciferase reporter (MCF7-derived line), luminescence, 24 h; Potency, µM (highest dose often 46.1 µM), inactives show top-dose activation, most hits filed as activators; 0.31% of 410,000 active; note: potency is the fitted concentration of half-maximal effect; % of control where 0% means no effect; nearly all actives have a fitted effect of over 65% in size
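Luminescent ARE reporter assay in AREc32_Fluc cells: overnight plating at 37 deg C, 24 hr compound incubation, Steady-Glo added, 30 min RT before reading.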
Resorufin autofl = counter-screen for mutant IDH1 inhibitors: fluorescence interference | shares compounds with IDH1 R132H inh | Resorufin detection reagent fluorescence interference, cell-free | inhibition of signal, % at 51.2 µM | 750 tested, under 10 active | AID 623980;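 note: 0% = wells with normal resorufin and full inhibition = wells lacking resorufin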
WT IDH1 inh = inhibits human wild-type IDH1, mutant selectivity check; 9% of 750 active; Potency, µM (highest dose often 115 µM), for the others: at the highest dose activity change, negative = inhibition, most hits filed as inhibitors; WT IDH1 enzyme, NADPH diaphorase/resazurin fluorescence; shares compounds with IDH1 R132H inh;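 note: potency is the fitted concentration of half-maximal effect; 0% = full WT IDH1 enzyme control and full inhibition = no enzyme wells; nearly all actives have a fitted effect of over 55% in size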
Target sequence (O75874 whole entry, looked up): as the sequence (O75874 whole entry R132H, stated change not applied) above, with H132R counted along it
mIDH1 confirm = inhibits human mutant IDH1 enzyme in cherrypick confirmation; 83% of 750 active; IDH1 R132H enzyme, NADPH diaphorase/resazurin fluorescence; Potency, µM (top dose mostly 76.6 µM), without a hit: at the highest dose activity change, negative = inhibition, most hits filed as inhibitors; shares compounds with IDH1 R132H inh; note: potency is the fitted concentration of half-maximal effect; nearly all actives have a fitted effect of over 50% in size
* marks the source's active call; other numbers are inactive results; ? = inconclusive; nt = no result shown; [ ] = another dose, or the depositor's remark. Calls come from the whole dose curve; as a rule, active = well fitted curve in the direction sought with a large enough effect; inconclusive = small, poorly fitted or top-dose-only effect, or another doubt; inactive = no such curve, though single readings can be large; an effect the other way counts as inactive or inconclusive.

SMILES | A549 tox | ELG1 DNA repair | IDH1 R132H inh | Nrf2 inh | Nrf2 ARE act | Resorufin autofl | WT IDH1 inh | mIDH1 confirm
COc1ccc(C(C(=O)NC2CCCC2)N(C(=O)c2snc(C(N)=O)c2N)c2cc(C)ccc2OC)cc1OC (stereo not drawn) | -1% | -4% | ? | ? | 0% | 5 | 4% | 32µM*
Cc1ccc(S(=O)(=O)CCc2nnc(NC(=O)CCl)s2)cc1C | -17% | ? | ? | ? | ? | -1 | -6% | 32µM*
CC(=O)c1ccc(-c2ccc([C@H]3[C@H]4C=CC[C@@H](C)[C@@H]4C(=O)N3Cc3ccccc3)c(F)c2)cc1 | 2% | ? | -8%[38.3 µM] | ? | 0% | nt | nt | nt
COc1ccc(N=C2S/C(=C\c3ccc(OC(C)C(=O)O)c(OC)c3)C(=O)N2CCc2c[nH]c3ccccc23)cc1 (stereo not drawn) | -14% | ? | ? | 21% | 0%[9.22 µM] | -2 | ? | 28µM*
CCOC(=O)c1ccc(N2C(=O)c3n[nH]c(-c4ccco4)c3C2c2ccc(O)c(OCC)c2)cc1 (stereo not drawn) | 13% | nt | -12% | ? | -3% | nt | nt | nt
CC(=O)NS(=O)(=O)c1ccc(N=c2ssc3c2-c2cc(C)ccc2NC3(C)C)cc1 | -13% | -4% | ? | 4% | 2% | 2 | 4% | 45µM*
CCc1ccc2c(c1)C(NC(C)=O)C(=O)N2CCN1CCOCC1 (stereo not drawn) | -2% | -2% | 46µM* | 0% | -1% | -1 | ? | 25µM*
Cc1nc(SCc2ccccc2)c2ccsc2n1 | -1% | ? | 9% | -24% | ? | nt | nt | nt
COc1ccccc1N1CCN(C(=O)c2cc(-c3ccc(C)c(F)c3)on2)CC1 | -2% | nt | nt | -3% | 3% | nt | nt | nt
CN1CCN(NC(=O)c2cc(-c3ccc(Cl)s3)nc3ccccc23)CC1 | 14% | ? | ? | 2% | 1% | -2 | 7% | -2%
Cc1ccc(C2N=C(Nc3nc4ccccc4o3)NC3=C2C(=O)CC(C)(C)C3)cc1 (stereo not drawn) | -2% | nt | nt | 22% | nt | nt | nt | nt
O=C(Nc1ccc(Br)cn1)c1ccc(Br)s1 | -6% | ? | 9% | ? | 11% | nt | nt | nt
Brc1ccc(-c2csc(NNC3=NCCCCC3)n2)cc1 | -7% | 21% | 26µM* | 15% | 12% | 2 | 38% | ?
O=C(N/N=C/c1sc(N2CCOCC2)nc1-c1ccccc1)c1ccccc1F | -10% | ? | -7% | -13% | 2% | nt | nt | nt
O=C(O)c1cc(-c2ccc(-c3c(-c4ccc5c(c4)OCO5)noc3-c3ccsc3)cc2)nc2ccccc12 | -2% | ? | 45µM* | ? | 4% | 4 | ? | 20µM*
COc1cc(C2c3c(-c4cc(Cl)c(C)cc4O)n[nH]c3C(=O)N2Cc2cccnc2)ccc1O (stereo not drawn) | -6% | ? | ? | 11% | 3% | -1 | -3% | 45µM*
O=C(CCCn1c(=O)c2cccn2c2cccnc21)Nc1ccccc1C(F)(F)F | 1% | nt | -2% | -10% | 3% | nt | nt | nt
O=C(/C=C/c1ccccc1)Nc1ccc(S(=O)(=O)N2CCOCC2)cc1 | 10% | nt | 8% | -5% | 3% | nt | nt | nt
COc1cc(/C=N\NC(=O)c2ccc(-c3ccccc3)cc2)cc(OC)c1O | 13% | -13% | -10% | 2% | 3% | nt | nt | nt
CSc1ncccc1C(=O)NC1CCN(Cc2ccccc2)CC1 | -7% | 12% | 5% | -4% | 0% | nt | nt | nt
N#CC1=C(N)NC(SCC(=O)Nc2ccc(Br)cc2)=C(C#N)C12CCCCC2 | ? | 23µM* | ? | ? | 3% | 1 | 7% | 22µM*
C=CC[C@H](CC(=O)NCCO)C(=O)NC[C@@H](OC(=O)[C@@H](CC=C)Cc1ccc(F)cc1)c1ccccc1 | 4% | -9% | 21% | -14% | 0% | nt | nt | nt
O=C(COC(=O)c1ccc(F)c([N+](=O)[O-])c1)NC(=O)NCc1ccccc1 | 2% | ? | 46µM* | 2% | ? | -8 | -14% | 28µM*
CC(=O)NC(c1ccc(Cl)cc1Cl)c1ccc2cccnc2c1O (stereo not drawn) | -18% | ? | -3% | ? | 0% | nt | nt | nt
Cc1nn(C(C)(C)C)c(OC(=O)c2c(F)cccc2F)c1Sc1ccccc1 | ? | nt | 2% | 6%[9.27 µM] | 0% | nt | nt | nt
SMILES | A549 tox | ELG1 DNA repair | IDH1 R132H inh | Nrf2 inh | Nrf2 ARE act | Resorufin autofl | WT IDH1 inh | mIDH1 confirm
O=C1c2[nH]nc(-c3ccccc3O)c2C(c2cccc(Br)c2)N1Cc1ccncc1 (stereo not drawn) | -11% | nt | ? | -8% | 1% | -3 | -3% | 25µM*
COc1cc(-c2cc(C(=O)Nc3ccc(S(N)(=O)=O)cc3)c3ccccc3n2)cc(OC)c1OC | -1% | ? | ? | 0% | 2% | -1 | 1% | ?
N=c1c(S(=O)(=O)c2ccccc2)cc2c(=O)n3ccccc3nc2n1CC1CCCO1 (stereo not drawn) | -1% | -9% | ? | 24% | 1% | -2 | 8% | 35µM*
N#CC1C(=O)NC(c2ccccc2)=CC1c1ccccc1 (stereo not drawn) | 1% | nt | 52µM* | -14% | ? | -6 | 160% | 45µM*
CCOc1cccc(N(C(=O)C2COc3ccccc3O2)C(C(=O)NC2CCCCC2)c2ccc(O)cc2)c1 (stereo not drawn) | -3% | 5% | ? | -9% | 0% | 5 | 10% | 5.6µM*
Cc1ccc(C)c(OCCn2cc(C(=O)c3cccs3)c3ccccc32)c1 | -12% | nt | -28% | ? | 3% | nt | nt | nt
Cc1nn(CCc2nn[nH]n2)c2nc(-c3ccc(C4CCCCC4)cc3)cc(C(F)(F)F)c12 | ? | 13% | 52µM* | ? | -1% | -14 | 50µM* | 40µM*
CCOC(=O)c1ccc2c(c1)N(Cc1ccc(F)cc1Cl)C(=O)c1ccccc1S2 | 4% | nt | 4% | nt | 0% | nt | nt | nt
